About 79,000 compounds went through this panel and 15% of them were active in at least one assay; those are over-represented in the sample as a whole. Values without a mark were called inactive. The source made the active and inactive calls. Rule as the data show it: active = growth inhibition above about 70%; inactive = the rest. Where a SMILES comes first, the peptide text is derived from it. The star is where a group is joined. Trt = c1ccc(C(c2ccccc2)(c2ccccc2)*)cc1; Cbz = O=C(OCc1ccccc1)*; Bz = O=C(c1ccccc1)*
Test: NCI Yeast Anticancer Drug Screen. Data for the mlh1 rad18 strain (AID 175)
Settings: S. cerevisiae mlh1 rad18 strain growth inhibition; at 50.0 µM; active compounds read high
How it was run: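 Yeast w/ defined DNA-repair lesions; compound exposure; growth vs vehicle controls → % inhibition.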

Row | Compound | growth inhibition
1 | C#CCNC(=O)NC(CCCCNC(=O)OCc1ccccc1)C(=O)OCc1ccccc1 (stereo not given) | -4.8%
2 | Cc1ccc(N=C=Nc2ccc(C)cc2)cc1 | -1.5%
3 | OCC(F)(F)C(F)(F)C(F)(F)C(F)(F)C(F)(F)C(F)(F)C(F)(F)C(F)F | 8.6%
4 | OC(CCCN1CCN2CCc3[nH]c4ccccc4c3C2C1)c1ccc(F)cc1 (stereo not given) | 10.8%
5 | Cc1ccc(C(=O)/C(C#N)=C/Nc2c(C)n(C)n(-c3ccccc3)c2=O)cc1 | 26.5%
6 | COC1OC2COC(c3ccccc3)OC2C(OC(C)=O)C1OS(=O)(=O)c1ccc(C)cc1 (stereo not given) | 28.8%
7 | Nc1ccc(N=Nc2c(S(=O)(=O)O)cc3cc(S(=O)(=O)O)cc(O)c3c2O)cc1 | 10.8%
8 | O=C(c1ccccc1)C1CCCCN1C(=O)c1ccccc1 (stereo not given) | -21.9%
9 | O=C(Cn1c(=O)oc2ccc(C(=O)c3ccc(F)cc3)cc21)c1ccccc1 | -26.9%
10 | COc1cc(/C=C(\C#N)c2ccccn2)cc(Br)c1O | -21.6%
11 | CCC(NC(C)c1ccccc1)C(O)c1ccc(OCc2ccccc2)c(OCc2ccccc2)c1 (stereo not given) | 87.7% (active)
12 | CC(=O)Nc1ccc2nc(/C=C/c3ccc(N(C)C)cc3)c(=O)oc2c1 | 29.9%
13 | CC(C)CCN(CC(C)C)C(=O)c1ccc([N+](=O)[O-])cc1 (tested in a mixture with another compound) | 14.1%
14 | CNC(CCCC1CCCCC1)C(=O)O (stereo not given) | -7.35%
15 | C(=C\c1csnn1)/c1ccc(/C=C/c2csnn2)cc1 | -8.2%
16 | CC(SC(=S)N1CCOCC1)C(=O)O (stereo not given) | -7.6%
17 | CC(C)(C)C(=O)C(C(c1ccccc1)N1CCOCC1)N1CCOCC1 (stereo not given) | -10.6%
18 | CC(=O)CC(=O)NC(C)(C)CC(C)(C)C | -9.55%
19 | COC1OC(CCl)C(Cl)C(Cl)C1O (stereo not given) | 4.8%
20 | O=c1cc(N2CCOCC2)n2c(ccc3ccccc32)n1 | -2.6%

Row | Compound | growth inhibition
21 | CC(=O)OCC1OC(n2c3c(c(-c4ccc(Cl)cc4)c(C#N)c2=S)C(=O)CC(C)(C)C3)C(OC(C)=O)C(OC(C)=O)C1OC(C)=O (stereo not given) | -37.5%
22 | CCCC(C)NC(=O)c1ccc(Cl)c(Cl)c1 (stereo not given) | 24.6%
23 | O=c1[nH]c(=O)n(C2CC(O)C(CO)O2)c2ncncc12 (stereo not given) | -57.1%
24 | CC1C(O)CC2(C(C)C)CC12 (stereo not given) | -10.4%
25 | CCOC(=O)c1ccc(OCC)cc1O | -15.8%
26 | Nc1c(Cl)cc2c(c1Br)Cc1cc(F)ccc1-2 | -9.65%
27 | CNC(=S)N(C)/N=C/c1ccccc1 | 3%
28 | O=C(NC/C=C/Br)Oc1cccc2ccccc12 | 11.3%
29 | COC(=O)C(CSC(=O)c1ccccc1)NC(=O)CNC(=O)CNC(=O)C(CCCCNC(=O)OCc1ccccc1)NC(=O)CNC(=O)C(CSC(c1ccccc1)(c1ccccc1)c1ccccc1)NC(=O)OCc1ccccc1 (stereo not given) (Cbz-C(Trt)GK(Cbz)GGC(Bz)-OMe; configuration not given here) | 32.1%
30 | CC1(C)C(=O)/C=C\C(=O)C(C)(C)C2=CC=C(O2)C(C)(C)C(=O)C(Br)C(Br)C(=O)C(C)(C)C2=CC=C1O2 (stereo not given) | -27.6%
31 | CCc1c2c(nc3ccc(O)cc13)-c1cc3c(c(=O)n1C2)COC(=O)[C@]3(O)CC | -7.25%
32 | C[N+](C)(C)C1C2(CCCCC2)NC(=O)C12CCCCC2 (stereo not given) | -2.9%
33 | O=C(NNC(=O)C(F)(F)F)C(F)(F)F | -2%
34 | CC(Cc1ccccc1)c1ccccc1 (stereo not given) | 2.1%
35 | OC1C(OCc2ccccc2)OC(COCc2ccccc2)C(OC2OC(COCc3ccccc3)C(OCc3ccccc3)C(OCc3ccccc3)C2OCc2ccccc2)C1OCc1ccccc1 (stereo not given) | -3.6%
36 | CCCCOC(=O)c1cccc2c1-c1ccccc1C2=O | -0.7%
37 | C=CCn1c(SC)nc2c(c1=O)CCCC2 | -10.2%
38 | CCCCCCCCCCCCCCCCCC(=O)Nc1nc(N)nc(N)n1 | 6.15%
39 | O=C(O)c1ccc(CC2CCCC2)cc1 | 8.85%
40 | CCC(=O)c1cccc(-c2ccccc2)c1CC | 12.9%

From PubChem BioAssay (NCI)
